Source: PubChem (several laboratories)
This is a sample that favours compounds with a hit; in the whole collection about 12% have one here.
m-calpain inh = blocks pig calpain II enzyme activity. AID 1236. purified calpain II, fluorogenic peptide substrate, 30 min. inhibition, % at 16 µM. actives 0.37% (n = 220,000);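 active = inhibition above about 50%, limit read from the data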
L major viab = Leishmania major promastigote growth inhibition | Leishmania major promastigotes, resazurin fluorescence viability | inhibition, % at 10 µM | actives 9% (n = 200,000) | AID 1063; in the data active = inhibition above about 50%;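 note: promastigotes grown with compound for 44 hours at 28 °C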
ROMK mod = modulates human ROMK potassium channel activity. AID 1918. Tet-inducible ROMK, thallium flux fluorescence; actives lie on both sides. P48048. actives 2% (n = 130,000). B-score at 10 µM;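 active = signal ratio slope over the read window, or its plate-corrected B-score, at least 3 SD from the plate mean, either direction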;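 note: B-score of the F/F0 ratio slope over 7 to 12 s after thallium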
KCC2 mod = KCC2 (human) Cl- transport modulation; Q9H2X9; KCC2 cells, thallium flux FluoZin-2 fluorescence; B-score of Tl+ flux slope (higher = more flux/activation; lower = inhibition) at 10 µM; actives 2.2% (n = 190,000);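 active = thallium flux slope and its plate-corrected score both differing from the plate sample mean at a set confidence after two filtering rounds, in either direction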;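 note: slope of fluorescence scaled to starting intensity during 10 to 20 s after thallium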
WT yeast gro inh = growth inhibition of WT yeast, mitochondrial fusion screen | mitochondrial fusion phenotypic screen, WT strain | inhibition, % at 10 µM | actives 2.1% (n = 190,000); in the data active = inhibition above about 58%; tested in S. cerevisiae
Numbers stand for hits; . = inactive; / = no result given.

SMILES	m-calpain inh	L major viab	ROMK mod	KCC2 mod	WT yeast gro inh
CCOC(=O)C1=C(CC)Nc2ccccc2N=C1NC(=O)Nc1ccc(Cl)c(Cl)c1	.	97	.	.	.
CCN(CC)S(=O)(=O)c1ccc(N2CCCC2)c(NS(=O)(=O)c2ccccc2)c1	.	62.5	/	.	.
CCOc1cc(/C=N/n2cnnc2)ccc1OC(=O)c1cccc([N+](=O)[O-])c1	.	.	/	.	.
CCn1c(-c2ccc(-c3ccccc3)cc2)c[nH]c1=S	.	.	.	.	.
C=CCOC(=O)C1=C(C)NC(=S)NC1/C=C/c1ccccc1 (stereo not drawn)	.	89	/	.	/
CCN1C(=O)CC2(C[N+]3(C)CCC2CC3)C1=O (stereo not drawn)	.	.	.	.	.
COc1ccc2nc(Nc3nc(CSc4nc5ccccc5[nH]4)cc(=O)[nH]3)nc(C)c2c1	.	100.1	.	.	.
CC(=O)Nc1nnc(-c2c(-c3ccccc3Cl)noc2C)o1	.	/	/	.	/
Cc1ccc(Cn2ccc(NC(=O)c3cc(C4CC4)on3)n2)cc1	.	/	.	.	/
CCOC(=O)N1C(=O)C2(CCCCC2)N(c2ccccc2Cl)C1=S	.	.	.	.	77
Cc1ccc(CC(=O)Nc2ccccc2-c2ccccc2)cc1C	.	70	/	.	.
N#C/C(=C/c1ccc(Br)s1)C(=O)NCCc1c[nH]c2ccccc12	.	.	/	.	.
O=C(NCC(c1cccnc1)N1CCN(c2ccc(F)cc2)CC1)c1cccc(Cl)c1 (stereo not drawn)	.	96.5	.	/	.
N/C(=N\OC(=O)c1cccc(Cn2cc(C(F)(F)F)ccc2=O)c1)c1ccc(Cl)cc1	.	/	/	.	/
O=C(N/N=C\c1ccc([N+](=O)[O-])o1)C1COc2ccccc2O1 (stereo not drawn)	.	100	.	.	.
Cc1c(NC(=O)CSCc2c(F)cccc2Cl)c(=O)n(-c2ccccc2)n1C	.	.	.	.	.
O=C(O)CC1S/C(=N/N=C/c2ccc(-c3ccccc3[N+](=O)[O-])o2)NC1=O (stereo not drawn)	.	100	.	.	.
CCc1cc2c(=O)n(Cc3ccccc3)c(SC3CCOC3=O)nc2s1 (stereo not drawn)	54	.	.	.	.
CC(C)OCCCNC(=S)Nc1ccc(S(N)(=O)=O)cc1	.	.	/	.	.
O=S(=O)(Cc1ccc(Cl)cc1)Nc1ccc(Cl)cn1	.	.	.	.	.
CCOC(=O)c1ccc(NC(=O)c2ccc(CN3CCOCC3)cc2)cc1	.	84.1	.	.	.
O=c1[nH][nH]c(-c2ccccc2O)c1C(C[N+](=O)[O-])c1ccccc1 (stereo not drawn)	.	98	.	.	.
O=C1C2CC=C(Cl)CC2C(=O)N1CN(Cc1ccco1)CN1C(=O)C2CC=C(Cl)CC2C1=O (stereo not drawn)	.	.	.	/	.
N#Cc1cc(-c2ccccc2)nc(Oc2ccc(Cl)cc2)n1	.	77	.	.	.
Cc1ccc2nc(Cl)c3cc(C(=O)N(CCN(C)C)Cc4ccco4)sc3c2c1	.	65.4	.	.	.
SMILES	m-calpain inh	L major viab	ROMK mod	KCC2 mod	WT yeast gro inh
O=C(Oc1ccc(=O)n(-c2ccccc2)n1)c1ccc(Cl)cc1	.	.	/	.	.
Cc1cc(NC(=O)Nc2ccc(Cl)c(Cl)c2)n(-c2ccccc2)n1	.	/	/	.	/
CC(c1nnnn1C1CCCCC1)N(Cc1ccccc1)Cc1cccnc1 (stereo not drawn)	.	92	/	.	.
COc1cccc(N2CN(C3CCCCC3)CNC2=S)c1	.	/	/	.	/
CC(C)C(NC(=O)c1ccccc1NC(=O)c1ccco1)C(=O)NNC(=O)c1ccncc1 (stereo not drawn)	.	/	/	.	/
COC(=O)N/N=C\c1ccc(-c2cc(Cl)c(Cl)cc2Cl)o1	.	.	.	.	.
COC(=O)c1cc(C(=O)OC)cc(-n2c(C)cc(C(=O)COC(=O)CNS(=O)(=O)c3ccc(C)cc3)c2C)c1	.	90	.	.	.
CCN(CC)C(=O)c1ccc(/C=C/c2c[nH]c3ccccc23)[n+](C)c1	.	.	/	.	.
CCOC(=O)C1CCCN(Cc2nc3ccc([N+](=O)[O-])cc3c(=O)n2-c2ccc(OC)cc2OC)C1 (stereo not drawn)	.	.	.	.	.
COc1ccccc1CCc1nnc(CCC(=O)NCCCOc2cccnc2)o1	.	.	.	.	.
CC(C)NC(=O)CN1CCC(O)(c2ccccc2)CC1	.	.	.	.	.
CC(=O)Nc1ccccc1-c1nc2ccc(C(=O)N3CCN(c4cc(C)ccc4C)CC3)cc2[nH]c1=O	.	56.4	/	/	.
N#CC1(c2ccccc2)CCC(=O)N1Cc1ccccc1 (stereo not drawn)	.	/	/	.	/
COc1ccc(Cn2c(=O)c3[nH]cnc3n(-c3ccc(C)cc3)c2=O)cc1	.	/	.	.	/
COc1ccc(-c2nn(-c3ccccc3)cc2/C=N/Nc2ccc3ccccc3n2)cc1OC	.	50.5	.	.	.
CCOC(=O)c1c(-c2ccc(C)o2)csc1NC(=O)CN1CCCCC1	.	.	.	.	83
CCOC(=O)c1sc(/N=C/c2c(C)[nH]n(-c3ccccc3)c2=O)c(C#N)c1C	.	.	.	.	77.3
Cc1cc(C)c(Cn2cnc3ccccc32)c(C)c1	.	.	.	.	.
OCc1cn(-c2ccccc2)nc1-c1ccc2c(c1)OCCO2	.	.	.	/	.
CC(C)CNC(=O)[C@H](Cc1ccccc1)NC(=O)c1ccco1	.	.	3.2	.	.
CC(C)NC(=S)N/N=C1\CCCCC1C1CCCCC1 (stereo not drawn)	.	99.7	.	.	.
COC(=O)N/N=C/c1cc(C)n(-c2cccc3ccccc23)c1C	.	67	.	.	.
Cn1c(N)c(S(=O)(=O)c2ccc(Br)cc2)c2nc3ccccc3nc21	.	75.0	/	.	.
Cc1ccc(S(=O)(=O)NC(=O)NC(=O)N(C)S(=O)(=O)c2ccc(C)cc2)cc1	.	.	.	.	.
Cc1sc2nc(CN3CCOCC3)nc(NCCc3ccccc3)c2c1C	.	.	/	.	.
SMILES	m-calpain inh	L major viab	ROMK mod	KCC2 mod	WT yeast gro inh
COc1ccccc1NC(=O)NCc1nc(-c2ccc(C(F)(F)F)cc2)no1	.	/	.	.	/
O=C(c1ccc2[nH]c3c(c2c1)CCCC3)N1CCN(c2ccc(F)cc2)CC1	.	60	/	.	74
N#C/C(=C\c1ccc(Sc2ccc(Cl)cc2)o1)c1nc2ccccc2[nH]1	.	60	.	.	.
COc1cc(NC(=O)[C@@H](NC(=O)c2ccco2)C(C)C)c(OC)cc1NC(=O)c1ccccc1	.	.	.	.	.
C=CCc1cccc(CNc2ccc(Br)cc2)c1O	.	.	/	.	.
Cc1ccc(-c2cccc(CN3CCN(C4CCN(C(C)C)CC4)C(CCO)C3)c2)o1 (stereo not drawn)	.	51.9	.	.	.
CCn1cc(C(=O)NCc2ccco2)c2cc(OC)c(OC)cc2c1=O	.	.	.	.	.
CSc1ccc(C2C(C#N)=C(N)N(c3ccccc3)C3=C2C(=O)CCC3)cc1 (stereo not drawn)	.	73.8	.	.	.
CCN1C(=O)c2cccc3c(NC(=O)c4ccc5c(c4)OCCO5)ccc1c23	.	.	.	.	.
CCOC(=O)c1ccc[n+](CC(=O)c2ccc(OC)cc2)c1	.	.	.	.	.
CCN(CC)c1ccc(/C=N/Nc2nc3ccccc3[nH]2)c(O)c1	.	100	.	.	.
O=C(COc1ccc(Cl)cc1)NCCN1CCCCC1	.	.	.	.	.
COc1ccc(N/C(N)=N/c2nc(C)cc(C)n2)c(OC)c1	.	.	.	.	.
